The panel holds about 83,000 compounds, 20% with a hit somewhere; the sample as a whole holds those more often.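 Interpretation: 100, growth as untreated; towards 0, rising growth inhibition; 0, no net growth; 0 to -100, cell death. Compounds scoring below 10 were considered active.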 The source made the active and inactive calls.
Tested on: NCI/ADR-RES ovarian
Assay: NCI-60 one-dose screen, 48 h (100 = growth as untreated, 0 = no growth, -100 = all killed)
Settings: 10 µM unless noted

Row | Compound | growth
1 | C/C(=N/O)c1ccc(NC(=O)CSc2nnc(-c3ccc(-c4nc5ccc(Cl)cc5[nH]4)cc3)o2)cc1 | 88.9% (inactive)
2 | CC[C@@]12CC(C(=O)OC)=C3Nc4cc5c(cc4[C@@]34CCN(C[C@H]3O[C@H]31)[C@@H]24)[C@@H]1[C@H](O5)[C@@H](O)[C@@]2(CC)CC(C(=O)OC)=C3Nc4cc(O)ccc4[C@@]34CCN1[C@@H]24 | 6.74% (active)
3 | N#Cc1c(-c2ccc(F)cc2)nc(SCc2ccccc2)nc1N1CCNCC1 | -51.1% (active)

From PubChem BioAssay (NCI)
